Data on 17 molecules can be found in PubChem BioAssay.

In experiment [1] the test system is XIP peptide (Xip251-270) binding. Nature of the experiment: small-molecule binders of XIP peptide, primary screen, biochemical, small-molecule microarray, fluorescence 635/667 nm, 0.1 µg/mL protein (AID 1182). The following applies: fluorescent protein binding, 635 nm, higher = more signal, called active from +8 up or from −8 down.
The next experiment relates to XIP peptide (Xip251-270). Nature of the experiment: small-molecule binders of XIP peptide, primary screen, biochemical, small-molecule microarray, fluorescence 635/667 nm, 0.5 µg/mL protein (AID 1183). The following applies: small-molecule microarray binding, fluorescence 635 nm; higher = more signal.
A short description of experiment [2]: Plasmodium falciparum growth inhibition, primary screen, strain 3D7, DAPI fluorescence, 100 nL (AID 1184).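 Further: parasites grown inside human red blood cells in medium with human serum.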 The note with it: P. falciparum 3D7 growth, 3 d, higher = more signal.
Experiment [3] deals with Homeobox protein Hox-A13 (Mus musculus) (UniProt Q62424). The experiment is described as follows: inhibitors of HoxA13-DNA binding, primary screen, biochemical, fluorescence polarization, labeled oligonucleotide (AID 1185). The note with it: 15 min, higher = more signal, called active from +8 up or from −8 down. On the technique in general: Fluorescence polarisation rises when a labelled molecule tumbles more slowly, as on binding a larger partner.
Sequence of Homeobox protein Hox-A13 (Mus musculus) (Q62424 whole entry, looked up): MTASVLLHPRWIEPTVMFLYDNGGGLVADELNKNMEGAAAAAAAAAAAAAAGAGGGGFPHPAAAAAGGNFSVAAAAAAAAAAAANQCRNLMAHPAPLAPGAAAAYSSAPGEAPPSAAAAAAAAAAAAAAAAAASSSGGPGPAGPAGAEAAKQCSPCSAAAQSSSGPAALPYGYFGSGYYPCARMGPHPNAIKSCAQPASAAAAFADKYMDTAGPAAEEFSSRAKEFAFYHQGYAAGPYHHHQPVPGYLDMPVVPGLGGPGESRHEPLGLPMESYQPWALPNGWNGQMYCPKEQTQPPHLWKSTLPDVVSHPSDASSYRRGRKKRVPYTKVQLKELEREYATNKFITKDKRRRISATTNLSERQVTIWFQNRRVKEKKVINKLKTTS

Experiment [4] is described as follows: inhibitors of hydroxyurea-induced Chk1 phosphorylation, primary screen, imaging, HeLa, phospho-Chk1 antibody, percent positive cells (AID 1186). The following applies: hydroxyurea-induced phospho-Chk1 immunofluorescence imaging, higher = more signal.
Experiment [5] can be described thus: inhibitors of hydroxyurea-induced Chk1 phosphorylation, primary screen, imaging, HeLa, phospho-Chk1 nuclear intensity (AID 1187). The note with it: hydroxyurea-induced phospho-Chk1 immunofluorescence imaging, higher = more signal.

SMILES strings stand for the structures. Activity calls are given as the source filed them. Unless noted, how the calls were made is not given here.

As for `COc1ccc(C(=O)Nc2cccc(CN3C(=O)[C@@]4(O[C@@H](CCn5cc([C@H](O)c6ccccc6)nn5)[C@H]([Si](C)(C)c5ccc(OC)cc5)[C@H]4C)c4ccccc43)c2)cc1`, the figures for the composite z-score (in experiment [1]; with XIP peptide (Xip251-270)) were 0.0252 (inactive) and 0.575, respectively. In addition, the z-score was -2.31 in experiment [2], 0.472 (inactive) in experiment [3], -0.694 (inactive) in experiment [4] and -1.14 (inactive) in experiment [5].

Regarding `COC(=O)[C@@]1(Cc2ccc(OC)cc2)[C@H]2c3cc(C(=O)N4CCCC4)n(CCN4CCOCC4)c3C[C@H]2CN1C(=O)c1ccccc1`, the figures for the composite z-score (in experiment [1]; in the experiment on XIP peptide (Xip251-270)) were 1.11 (inactive) and 0.0956, respectively. In addition, the z-score in experiment [2] is -1.17; in experiment [3], -5.18 (inactive); in experiment [4] it was 0.778 (inactive); in experiment [5], 0.485 (inactive).

Regarding `CO[C@H]1O[C@H](CO)[C@@H](OC(=O)Nc2cccc(F)c2)[C@H](OC(=O)Nc2ccccc2-c2ccccc2)[C@@H]1OC(=O)Nc1ccccc1-c1ccccc1`, the composite z-score is 1.37 (inactive) in experiment [1] and 0.805 in the experiment with XIP peptide (Xip251-270). The z-score is -2.53 in experiment [2], -1.83 (inactive) in experiment [3], -0.164 (inactive) in experiment [4] and 0.217 (inactive) in experiment [5].

As to `C=CCN1C(=O)[C@]2(Cc3ccccc31)N=C(c1ccc(OCCCO)cc1)O[C@@H]2c1ccccc1`, the values for the composite z-score (in experiment [1]; in the experiment with XIP peptide (Xip251-270)) were 0.526 (inactive) and 0.791, respectively. For the same molecule, the z-score is -2.07 in experiment [2], -4.97 (inactive) in experiment [3], -0.149 (inactive) in experiment [4] and 0.0449 (inactive) in experiment [5].

For the molecule `[N-]=[N+]=Nc1ccccc1[C@H]1OC(c2ccc(OCCCO)cc2)=N[C@@]1(CCS(=O)(=O)c1ccccc1)C(=O)N1CCOCC1`, the composite z-score in experiment [1] was 1.72 (inactive); with XIP peptide (Xip251-270) it was 0.562. Besides, the z-score is -2.04 in experiment [2], -1.14 (inactive) in experiment [3], -0.0149 (inactive) in experiment [4] and 0.0382 (inactive) in experiment [5].

With `O=C1OCCC=C[C@H]2OC34C=CCN(CCN5CCOCC5)C(=O)[C@H]3N(CCO)C(=O)[C@@H]4C12` (some centres not stated), the composite z-score in experiment [1] is 0.134 (inactive); in the experiment with XIP peptide (Xip251-270) it was 0.0053. Besides, the z-score is 0.0863 in experiment [2], -5.81 (inactive) in experiment [3], -0.492 (inactive) in experiment [4] and -0.757 (inactive) in experiment [5].

On to `COc1c(C)cc(-c2cc3c(c(-c4ccccc4)n2)[Si](C(C)C)(C(C)C)O[C@H]3c2ccccc2)cc1C`, for which the composite z-score in experiment [1] is 0.648 (inactive); in the experiment with XIP peptide (Xip251-270), -0.029. Also, the z-score in experiment [2] was -2.88; in experiment [3] it was -0.742 (inactive); in experiment [4] it was -0.59 (inactive); in experiment [5], -0.492 (inactive).

Consider `CCN(CC)c1ccc(N2CC=CC34O[C@@H]5C=CCCOC(=O)C5[C@H]3C(=O)N(CCCO)[C@@H]4C2=O)cc1` (some centres not stated), for which the figures for the composite z-score (in experiment [1]; with XIP peptide (Xip251-270)) were -0.658 (inactive) and -0.588, respectively. Further, the z-score in experiment [2] is -1.49; in experiment [3], -3.95 (inactive); in experiment [4], -0.28 (inactive); in experiment [5], -0.816 (inactive).

Take `COC(=O)[C@@]1(Cc2ccc(F)cc2)[C@H]2c3cc(C(=O)N(C)C)n(Cc4ccccn4)c3C[C@H]2CN1C(=O)c1ccccc1`: the values for the composite z-score (in experiment [1]; in the experiment on XIP peptide (Xip251-270)) were -0.0593 (inactive) and 0.352, respectively. Besides, the z-score in experiment [2] was -0.393; in experiment [3] it was -5.64 (inactive); in experiment [4] it was 0.412 (inactive); in experiment [5], 0.427 (inactive).

`CCCNC(=O)[C@@]1(C)c2ccccc2C(=O)N(C(C)C)[C@H]1c1ccc(CO)cc1`: the composite z-score in experiment [1] is -0.358 (inactive); in the experiment with XIP peptide (Xip251-270), -0.395. The z-score in experiment [2] was -1.46; in experiment [3] it was -3.3 (inactive); in experiment [4] it was -0.017 (inactive); in experiment [5], -0.211 (inactive).

`[N-]=[N+]=NCc1ccccc1C[C@]1(C(=O)N2CCOCC2)N=C(c2ccc(OCCCO)cc2)O[C@H]1c1ccccc1`: the values for the composite z-score (in experiment [1]; in the experiment on XIP peptide (Xip251-270)) were 0.855 (inactive) and 0.21, respectively. Besides, the z-score in experiment [2] is -2.38; in experiment [3], -6.01 (inactive); in experiment [4], -0.638 (inactive); in experiment [5] it was -0.71 (inactive).

With `O=C1C2C=CC(C(O)c3ccc(B(O)O)cc3)N(Nc3ccc([N+](=O)[O-])cc3)C2C(=O)N1c1ccccc1` (configuration not stated), the figures for the composite z-score (in experiment [1]; in the experiment with XIP peptide (Xip251-270)) were 0.432 (inactive) and 0.208, respectively. The z-score in experiment [2] was 1.18; in experiment [3], -1.63 (inactive); in experiment [4], -0.169 (inactive); in experiment [5] it was -0.219 (inactive).

In the case of `[N-]=[N+]=NCc1ccccc1C[C@]1(C(N)=O)N=C(c2ccc(OCCCO)cc2)O[C@H]1c1ccccc1N=[N+]=[N-]`, the figures for the composite z-score (in experiment [1]; with XIP peptide (Xip251-270)) were 2.56 (inactive) and 0.664, respectively. Further, the z-score in experiment [2] is -2.06; in experiment [3], -4.7 (inactive); in experiment [4], -0.118 (inactive); in experiment [5], -0.0296 (inactive).

For `O=P(NCC1(CC2(c3ccccc3)CO2)CC1)(c1ccccc1)c1ccccc1` (configuration not stated), the composite z-score was 0.588 (inactive) in experiment [1] and 0.822 in the experiment with XIP peptide (Xip251-270). Further, the z-score in experiment [2] is 0.561; in experiment [3] it was -3.26 (inactive); in experiment [4], -0.124 (inactive); in experiment [5], -0.208 (inactive).

Regarding `CN(C)CCCC[C@@H]1NC(=O)[C@@H]2C[C@H](C(=O)NCc3ccc(F)cc3)[C@H](c3cccc(OCCO)c3)N2C1=O`, the composite z-score in experiment [1] was 0.658 (inactive); in the experiment with XIP peptide (Xip251-270), 0.813. In addition, the z-score is -0.459 in experiment [2], -3.36 (inactive) in experiment [3], 0.445 (inactive) in experiment [4] and 0.314 (inactive) in experiment [5].

Take `O=C1OCC=C[C@H]2OC34C=CCN(CCN5CCOCC5)C(=O)[C@H]3N(CCCCCCO)C(=O)[C@@H]4[C@@H]12` (some centres not stated): the composite z-score is 0.304 (inactive) in experiment [1] and -0.291 with XIP peptide (Xip251-270). Further, the z-score in experiment [2] was -0.448; in experiment [3], -7.09 (inactive); in experiment [4], -1.52 (inactive); in experiment [5] it was -1.21 (inactive).

As to `C[N+](C)(C)CCCC[C@@H]1NC(=O)[C@H]2C[C@@H](C(=O)O)[C@@H](c3cccc(OCCO)c3)N2C1=O`, the composite z-score in experiment [1] was 3.68 (inactive); with XIP peptide (Xip251-270), 0.809. Besides, the z-score was -0.255 in experiment [2], -0.304 (inactive) in experiment [3], 0.336 (inactive) in experiment [4] and 0.213 (inactive) in experiment [5].
